From PubChem BioAssay

test system: not listed separately; assay: small-molecule binders of probe aNOTCH2, primary screen, biochemical, small-molecule microarray, 635/667 nm fluorescence (AID 1121); settings: higher = more signal;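 note: score merges feature fluorescence read at 667 nm with its signal to noise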

SMILES	composite z-score
C=C(/C(=C/C[C@@H](OC(=O)c1ccncc1)c1cccc(OCCO)c1)c1cc(C(=O)OC)ccc1OC)C(C)C	-0.0207
CCOC(=O)C[C@H]1[C@H](OC(=O)Cc2ccc3c(c2)OCO3)[C@@H](NC(=O)c2ccccc2)c2cc(OCCCO)ccc2N1C(=O)c1ccccc1	-0.121
CCCC=C(CCC)[C@@H](NS(=O)(=O)c1ccccc1)c1ccc(C(F)(F)F)cc1	0.277
C=C[C@H](C)[C@H](OC(=O)Nc1ccc(SC)cc1)c1ccc(O)c2ccccc12	-0.192
CC1(C)[C@@H]2CC(C(O)C3C=CC4C(=O)N(c5ccccc5)C(=O)C4N3Nc3ccccc3F)=C[C@@H]1C2 (some centres not stated)	-0.229
COC(=O)c1ccc(OC)c(/C=C\CC(CCc2ccccc2)OC(=O)c2ccncc2)c1 (configuration not stated)	-0.225
O=C1C2C=CC(C(O)c3ccc(Br)cc3)N(Nc3ccccc3)C2C(=O)N1c1ccccc1 (configuration not stated)	0.166
COCCOC(=O)N1C(=O)[C@@]2(c3cc(C#Cc4ccc(OC)cc4)ccc31)[C@H](C(=O)N1CCc3cc(OC)c(OC)cc3C1)[C@H]1C(=O)O[C@H](c3ccccc3)[C@H](c3ccccc3)N1[C@@H]2c1ccc(OCCO)cc1	-0.149
C=CCC(OC(C)=O)[C@@H]1[C@@H](N(Cc2ccc(-c3cccc(C(F)(F)F)c3)o2)C(=O)c2cccc3ccccc23)c2cc(OCCCO)ccc2N1C(=O)c1ccc(-c2ccccc2)cc1 (some centres not stated)	-0.053
CCCN1C(=O)[C@@]2(Cc3ccccc3)N=C(c3ccc(OCCCO)cc3)O[C@H]2c2ccccc21	0.0055
O=C1c2ccccc2[C@](Cc2ccccc2I)(C(=O)NCC(F)(F)F)[C@H](c2ccc(CO)cc2)N1Cc1ccccc1	-0.112
COc1ccc([Si](C)(C)[C@@H]2[C@@H](CC(=O)N(CCO)Cc3ccccc3)O[C@]3(C(=O)N(C)c4c(Br)cc(C)cc43)[C@H]2C)cc1	-0.124
CCOC(=O)C[C@H]1[C@H](OC(=O)Cc2ccc3c(c2)OCO3)[C@@H](NC(=O)c2ccccc2)c2cc(OCCCO)ccc2N1C(=O)c1ccc2ccccc2n1	-0.147
COC(=O)[C@]1(Cc2ccccc2CN=[N+]=[N-])N=C(c2ccc(OCCCO)cc2)O[C@@H]1c1ccccc1	-0.0194
CN(C)CCCC[C@@H]1NC(=O)[C@H]2C[C@@H](C(=O)NCCCCCCNC(=O)CS)[C@@H](c3ccc(O)cc3)N2C1=O	-0.14
O=C(O)[C@]1(CCS(=O)(=O)c2ccccc2)N=C(c2ccc(OCCCO)cc2)O[C@@H]1c1ccccc1	0.197
C=CCC(OC(C)=O)[C@@H]1[C@@H](N(Cc2cccc3ccccc23)C(=O)c2ccc(C)cc2)c2cc(OCCCO)ccc2N1C(=O)c1ccc2ccccc2c1 (some centres not stated)	-0.0924

target: Carbonic anhydrase 2 (Homo sapiens) (UniProt P00918); assay: CAII small-molecule binders, profiling panel, biochemical, small-molecule microarray, Alexa647-labelled CAII (AID 1122); settings: CAII-A647 binding fluorescence, higher = more signal

SMILES	composite z-score
C[C@@H]1ON(c2ccccc2)[C@H](c2ccccc2)[C@H]1C(=O)N1C(=O)OC[C@H]1Cc1ccccc1	0.303
COCCCNC(=O)[C@@H]1c2ccccc2C(=O)N(c2ccc(C)cn2)[C@H]1c1ccc(CO)cc1	0.0072
CC(=O)NCCCC[C@@H]1NC(=O)[C@H]2C[C@@H](C(=O)NCCCCCN)[C@@H](c3cccc(OCCO)c3)N2C1=O	0.715
C=CCOC(=O)[C@@H]1[C@H]2C(=O)O[C@H](c3ccccc3)[C@H](c3ccccc3)N2[C@H](c2ccc(OCCOC(=O)[C@H]3C[C@H]4C(=O)N[C@@H](Cc5ccccc5)C(=O)N4[C@H]3c3cccc(OCCO)c3)cc2)[C@@]12C(=O)Nc1ccc(I)cc12	0.344
O=C(Nc1cc(Br)ccc1C(=O)NCc1cccc(O)c1)c1ccccc1	0.62
CC(C)CCC[C@@H](C)[C@H]1CC[C@@]2(C)C3=C(CC[C@]12C)[C@@]1(C)CC[C@H](OC(=O)C(C)(C)C)C(C)(C)C1CC3 (some centres not stated)	-0.0485
COC(=O)[C@@]1(Cc2ccccc2)[C@H]2c3cc(C(=O)N(C)C)n(Cc4ccc(O)c(OC)c4)c3C[C@H]2CN1C(=O)c1ccccc1	0.759
CC(C)C[C@H]1NC(=O)[C@H](C)NC(=O)[C@@]23C(=O)N[C@@H](Cc4ccccc4)C2[C@H](C)[C@@]2(C)O[C@H]2C3/C=C/C/C=C\CNC1=O (some centres not stated)	0.734
NCCCCCCNC(=O)[C@H]1C[C@H]2C(=O)N3CCC[C@H]3C(=O)N2[C@H]1c1ccc(O)cc1	0.722
COC(=O)C(CC#Cc1ccc2c(c1)[C@]1(C(=O)N2)[C@H](c2ccc(OCCO)cc2)N2[C@H](c3ccccc3)[C@H](c3ccccc3)OC(=O)[C@H]2[C@@H]1C(=O)O)C(=O)OC	0.724
O=C1O[C@H](c2ccccc2)[C@H](c2ccccc2)N2[C@H]1[C@@H](C(=O)N1CCN(c3ncccn3)CC1)[C@]1(C(=O)Nc3ccc(C#CCCO)cc31)[C@H]2c1ccc(OCCO)cc1	0.296
NC(=O)NCC#Cc1ccc2c(c1)[C@]1(C(=O)N2)[C@H](c2ccc(OCCO)cc2)N2[C@H](c3ccccc3)[C@H](c3ccccc3)OC(=O)[C@H]2[C@@H]1C(=O)N1CCCCCCC1	0.894
CN(C)C(=O)[C@@]1(CCS(=O)(=O)c2ccccc2)N=C(c2ccc(OCCCO)cc2)O[C@H]1c1ccccc1CN=[N+]=[N-]	0.553
COc1ccc(CCNC(=O)[C@@H]2c3ccccc3C(=O)N(Cc3ccccc3C(F)(F)F)[C@H]2c2ccc(CO)cc2)cc1	0.466
O=C1O[C@H](c2ccccc2)[C@H](c2ccccc2)N2[C@H]1[C@@H](C(=O)NC[C@H](O)c1ccccc1)[C@]1(C(=O)Nc3ccccc31)[C@H]2c1ccccc1OCCO	0.613
C=C(CCCC)/C(=C/C[C@H](OC(=O)c1ccncc1)c1ccc(CO)o1)c1cc(C(=O)OC)ccc1OC	0.609
CCCCCCCCCCC(O)C1C=CC2C(=O)NC(=O)C2N1Nc1ccccn1 (configuration not stated)	0.287
COC(=O)[C@@]1(Cc2ccc(OC)cc2)[C@H]2c3cc(C(=O)N4CCCC4)n(Cc4ccc(C)o4)c3C[C@H]2CN1C(=O)c1ccccc1	0.614

SMILES	composite z-score
C=C(/C(=C/C[C@@H](OC(=O)c1ccncc1)c1cccc(OCCO)c1)c1cc(C(=O)OC)ccc1OC)C(C)C	0.597
CCOC(=O)C[C@H]1[C@H](OC(=O)Cc2ccc3c(c2)OCO3)[C@@H](NC(=O)c2ccccc2)c2cc(OCCCO)ccc2N1C(=O)c1ccccc1	0.0488
CCCC=C(CCC)[C@@H](NS(=O)(=O)c1ccccc1)c1ccc(C(F)(F)F)cc1	0.578
C=C[C@H](C)[C@H](OC(=O)Nc1ccc(SC)cc1)c1ccc(O)c2ccccc12	0.736
CC1(C)[C@@H]2CC(C(O)C3C=CC4C(=O)N(c5ccccc5)C(=O)C4N3Nc3ccccc3F)=C[C@@H]1C2 (some centres not stated)	0.571
COC(=O)c1ccc(OC)c(/C=C\CC(CCc2ccccc2)OC(=O)c2ccncc2)c1 (configuration not stated)	0.388
O=C1C2C=CC(C(O)c3ccc(Br)cc3)N(Nc3ccccc3)C2C(=O)N1c1ccccc1 (configuration not stated)	0.652
COCCOC(=O)N1C(=O)[C@@]2(c3cc(C#Cc4ccc(OC)cc4)ccc31)[C@H](C(=O)N1CCc3cc(OC)c(OC)cc3C1)[C@H]1C(=O)O[C@H](c3ccccc3)[C@H](c3ccccc3)N1[C@@H]2c1ccc(OCCO)cc1	0.22
C=CCC(OC(C)=O)[C@@H]1[C@@H](N(Cc2ccc(-c3cccc(C(F)(F)F)c3)o2)C(=O)c2cccc3ccccc23)c2cc(OCCCO)ccc2N1C(=O)c1ccc(-c2ccccc2)cc1 (some centres not stated)	-0.406
CCCN1C(=O)[C@@]2(Cc3ccccc3)N=C(c3ccc(OCCCO)cc3)O[C@H]2c2ccccc21	0.329
O=C1c2ccccc2[C@](Cc2ccccc2I)(C(=O)NCC(F)(F)F)[C@H](c2ccc(CO)cc2)N1Cc1ccccc1	0.593
COc1ccc([Si](C)(C)[C@@H]2[C@@H](CC(=O)N(CCO)Cc3ccccc3)O[C@]3(C(=O)N(C)c4c(Br)cc(C)cc43)[C@H]2C)cc1	0.154
CCOC(=O)C[C@H]1[C@H](OC(=O)Cc2ccc3c(c2)OCO3)[C@@H](NC(=O)c2ccccc2)c2cc(OCCCO)ccc2N1C(=O)c1ccc2ccccc2n1	0.08
COC(=O)[C@]1(Cc2ccccc2CN=[N+]=[N-])N=C(c2ccc(OCCCO)cc2)O[C@@H]1c1ccccc1	0.563
CN(C)CCCC[C@@H]1NC(=O)[C@H]2C[C@@H](C(=O)NCCCCCCNC(=O)CS)[C@@H](c3ccc(O)cc3)N2C1=O	0.802
O=C(O)[C@]1(CCS(=O)(=O)c2ccccc2)N=C(c2ccc(OCCCO)cc2)O[C@@H]1c1ccccc1	0.858
C=CCC(OC(C)=O)[C@@H]1[C@@H](N(Cc2cccc3ccccc23)C(=O)c2ccc(C)cc2)c2cc(OCCCO)ccc2N1C(=O)c1ccc2ccccc2c1 (some centres not stated)	0.0697
